Compounds with a hit are over-represented: about 19% of the library has one in this group of screens.
DT40 TDP1 no CPT – qHTS for Inhibitors of human tyrosyl-DNA phosphodiesterase 1 (TDP1): qHTS in cells in absence of CPT; DT40 Tdp1-/- hTDP1 cells, no CPT, ATP luminescence, 48 h; Potency, µM (top dose mostly 46.2 µM), usual class: inhibitors; hit rate 15% among 420,000; AID 686978, 2013; also: nearly all actives have a fitted effect of over 55% in size
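A cellular qHTS used chicken DT40 cells lacking endogenous Tdp1 but carrying stably transfected human TDP1. Compounds were applied without camptothecin, and cell growth kinetics were judged by ATP-dependent luminescence after ≥48 hr.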
TDP1 inh – blocks human tyrosyl-DNA phosphodiesterase 1 | Q9NUW8 | recombinant TDP1, AlphaScreen DNA substrate cleavage | Potency, µM (series often up to 130 µM), usual class: inhibitors | hit rate 0.28% among 350,000 | AID 485290; also: nearly all actives have a fitted effect of over 40% in size
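E. coli-derived human Tdp1, 1 nM final. Cpd preinc 15 min RT; substrate 15 nM final, 5 min RT; AS bead mix 10 ug/ml final, 10 min RT. Signal loss = tyrosine-FITC cleavage. No-enzyme wells = max signal.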
DT40 TDP1 CPT – DT40-hTDP1 cell growth loss with CPT; chicken DT40 Tdp1-/-;hTDP1 cells + 20 nM CPT, ATP luminescence, 48 h; Potency, µM (titrated, usually from 46.2 µM), hits mostly inhibitors; hit rate 12% among 420,000; also: nearly all actives have a fitted effect of over 55% in size
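Chicken DT40 Tdp1-/- cells complemented with human TDP1, 400 cells/well, exposed to compounds plus 20 nM camptothecin for at least 48 h at 37 C; viability read as ATP content by CellTiter-Glo luminescence.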
VP16 counter – Gal4-VP16 reporter inhibition counter-screen | Potency, µM (titrated, usually from 53.6 µM), hits mostly inhibitors | Drosophila S2 Gal4-VP16 UAS-luciferase, luminescence, 20 h | hit rate 3.5% among 310,000;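 also: Gal4-VP16 expression switched on by copper sulfate through the metallothionein promoter; nearly all actives have a fitted effect of over 50% in size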
RORg inh – ROR gamma (mouse) transcription inhibition; P51450; Drosophila S2 Gal4-RORgamma UAS-luciferase reporter, 20 h; Potency, µM (titrated, usually from 53.6 µM), hits mostly inhibitors; hit rate 5.4% among 310,000; AID 2551; also: nearly all actives have a fitted effect of over 60% in size
Target sequence (P51450 whole entry, looked up, the tested form may be a part): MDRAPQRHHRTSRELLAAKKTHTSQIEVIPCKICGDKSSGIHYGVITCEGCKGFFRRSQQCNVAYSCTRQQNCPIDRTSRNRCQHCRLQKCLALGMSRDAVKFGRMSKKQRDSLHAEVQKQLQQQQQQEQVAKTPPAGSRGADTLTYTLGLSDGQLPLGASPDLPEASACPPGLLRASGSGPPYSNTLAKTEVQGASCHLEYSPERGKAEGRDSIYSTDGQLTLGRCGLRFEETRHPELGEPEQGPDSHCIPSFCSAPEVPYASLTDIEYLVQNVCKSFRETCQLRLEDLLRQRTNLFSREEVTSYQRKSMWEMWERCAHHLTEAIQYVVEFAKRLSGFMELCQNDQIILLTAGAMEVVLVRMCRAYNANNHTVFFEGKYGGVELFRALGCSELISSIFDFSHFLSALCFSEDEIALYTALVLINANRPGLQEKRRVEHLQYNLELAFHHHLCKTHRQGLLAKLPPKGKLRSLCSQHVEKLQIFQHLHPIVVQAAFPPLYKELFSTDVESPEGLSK
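Compounds are pin-transferred onto Drosophila Schneider cells expressing a copper-inducible Gal4–ROR gamma transactivation domain fusion. After 1 hr, copper sulfate is added to 700 uM final; luciferase is read 20 hr later.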
Numbers stand for hits; 0 = inactive; ? = inconclusive; - = no result given; [ ] = remark or other dose. Calls follow the shape of the dose curve; as a rule, active = well fitted curve in the direction sought with a large enough effect; inconclusive = small, poorly fitted or top-dose-only effect, or another doubt; inactive = no such curve, though single readings can be large; an effect the other way counts as inactive or inconclusive.

SMILES	DT40 TDP1 no CPT	TDP1 inh	DT40 TDP1 CPT	VP16 counter	RORg inh
Cc1cc(Nc2cccc(Cl)c2)nc2ccc(NC(=O)c3cccc(N(C)C)c3)cc12	7.3µM	0	13µM	-	-
COc1ccc(CN2C[C@H]3CCCN3c3cc(Br)ccc3S2(=O)=O)cc1	0.92µM	0	2.06µM	-	-
COc1ccc(C)c2sc(=NC(=O)c3ccccc3)n(C)c12	21µM	0	?	0	0
Cc1[nH]nc2c1-c1nc3ccccc3nc1C(C)(C)C2	?	0	?	3.2µM	4µM
CN(C)c1ccc(/C=N/Nc2nncc3ccccc23)cc1	13µM	-	?	?	?
COc1ccc2cc(/C(C)=N/NC(=O)C3CC3)ccc2c1	0	0	0	0	0
Cc1ccc(NC(=O)CSc2nc3ccc(NC(=O)c4ccco4)cc3s2)cc1	?	0	?	-	-
Cc1ccccc1OCC(=O)Nc1ccccc1-c1ccccc1NC(=O)COc1ccccc1C	15µM	0	?	0	?
COc1ccc(/C=N/Nc2ncnc3scc(-c4ccccc4)c23)cc1OC	?	0	?	0.89µM	3.5µM
Cn1nc(C(C)(C)C)cc1NC(=O)Nc1ccc(Cl)cc1	0	0	0	0	0
CCN(CC)CCOc1ccccc1C(C)=O	0	0	0	0	0
CCNC(=O)COC(=O)C1C(C(=O)OCC)=C(C)NC(C)=C1C(=O)OCC	0	0	0	0	0
CCOC(=O)c1cn(-c2ccccc2CO)c2c(F)c(F)c(F)cc2c1=O	0	0	0	0	0
O=C(Nc1sc2c(c1C(=O)Nc1cccc(Cl)c1)CCCC2)c1cccs1	?	0[2.28 µM]	?	-	-
CCOC(=O)C1CCC(CN(Cc2ccc(Cl)cc2)S(=O)(=O)c2cccc(Cl)c2C)CC1 (stereo not drawn)	18.4µM	0	23.1µM	-	-
CCNc1nc(C(=O)O)nc(N2CCOCC2)n1	0	0	0	0	0
CS(=O)(=O)Nc1cccc(-c2ccc3ncnc(NC4CC4)c3c2)c1	6.5µM	-	8.2µM	0	?
CCOc1ccc(CN2CCN(CCCc3ccccc3)CC2CCO)cc1 (stereo not drawn)	?	-	?	0	0
COc1cc(/C=N/NC(=S)Nc2cccc(C(=O)O)c2)cc(OC)c1OC	0	0	0	?	?
CCN1c2ccccc2-c2nc3ccccc3n2C1c1cccs1 (stereo not drawn)	13µM	0	23µM	?	13µM
CC1CCN(Cc2c(O)ccc3c(=O)c(-c4nc5ccccc5s4)c(N)oc23)CC1	?	0	?	0	0
COc1cccc(CNC(=O)Cc2ccc(-n3c(=O)[nH]c4ccccc4c3=O)cc2)c1	3.3µM	0	4.6µM	0	0
Cc1cc(=O)c2c(O)cc(O)c(C)c2o1	20.6µM	0	?	0	0
COc1ccc(Cn2c(=O)cc(N)n(-c3ccccc3C)c2=O)cc1	?	0	?	0	0
COCCn1c(SCCN2CCOCC2)nc2c1c(=O)[nH]c(=O)n2C	0	0	0	0	0
SMILES	DT40 TDP1 no CPT	TDP1 inh	DT40 TDP1 CPT	VP16 counter	RORg inh
NS(=O)(=O)c1ccc(CCNC(=O)c2cc3ccccc3s2)cc1	0	-	0	0	0
Cc1cc(NC(=O)NC(=O)c2ccccc2NC(=O)CN(C)C)ccc1Oc1ncc(Br)cn1	4.1µM	-	3.7µM	-	-
Cc1ccc(-n2c(SCC(=O)OC(C)C)nnc2-c2ccco2)cc1	?	0	0	?	?
Cc1cccc(NS(=O)(=O)c2ccc(C)c(C(=O)NCC(c3ccco3)N3CCCCC3)c2)c1 (stereo not drawn)	18µM	0	21µM	-	-
Cc1cccc2sc(N(CCN(C)C)C(=O)C3CCN(S(=O)(=O)c4cccs4)CC3)nc12	18.4µM	0	?	-	-
COC(=O)c1ccc(COc2ccccc2/C=N/O)o1	0	0	0	0	0
O=C1c2[nH]nc(-c3ccc(F)cc3)c2C(c2ccccc2F)N1c1ccccc1 (stereo not drawn)	21µM	-	?	-	-
COc1ccc(C(=O)OCc2nc(N)nc(Nc3ccccc3C)n2)cc1OC	?	0	?	0	18µM
COc1ccc(NC(=O)CSc2nc3cccnc3n2C)cc1	0	0	0	0	?
Cc1nc2scc(C)n2c(=O)c1S(=O)(=O)N1CCN(c2ccc(F)cc2)CC1	?	0	0	0	0
CCOC(=O)c1c(C)n(-c2ccccc2)c2ccc(OC(=O)c3cccc(C)c3)cc12	?	0[12.3 µM]	?	-	-
CN(Cc1nc(-c2cccnc2)no1)S(=O)(=O)c1ccc2ccccc2c1	0	0	0	0	0
CC(NC(=O)C1CCN(C(=O)N2CCOc3ccc(Cl)cc32)CC1)c1ccccc1 (stereo not drawn)	?	0	?	-	-
CC(C)(C)NS(=O)(=O)c1cccc(S(=O)(=O)c2cccc(S(=O)(=O)NC(C)(C)C)c2)c1	?	0	23µM	0	?
CCCCC1=NN(C(=O)c2cocc2C)C(O)(C(F)(F)F)C1 (stereo not drawn)	?	0	?	?	?
CCOc1ccc(S(=O)(=O)NCCC(=O)NCC(c2ccc(OC)cc2)N2CCOCC2)cc1 (stereo not drawn)	?	-	0	-	-
O=C(O)[C@H](Cc1ccccc1)Nc1ccc([N+](=O)[O-])cn1	0	-	0	0	0
Cn1c(/C=C/c2ccc(Cl)cc2)c([N+](=O)[O-])c(=O)n(C)c1=O	21µM	-	?	0	?
CCOC(=O)NC(=S)Nc1ccc(C(C)(C)C)cc1Br	0	0	0	10µM	3.5µM
COc1ccc(Nc2ncnc3ccc(Br)cc23)cc1OC	?	-	18µM	0	0
C[C@@H]1CN([C@H](C)CO)S(=O)(=O)c2ccc(Br)cc2O[C@@H]1CN(C)Cc1ccc(-c2ccccc2)cc1	16µM	-	?	-	-
O=C(OCC(=O)N1CCCC1)c1cc(F)c(F)cc1Cl	0	0	0	0	0
CCOC(=O)c1ccc(P(=O)(c2ccccc2)c2ccccc2)cc1	23µM	-	?	0	0
O=[N+]([O-])c1cc2oc3c(c2c(C=NCc2ccncc2)c1O)CCCC3	?	0	?	?	13µM
Cc1nn(CC(=O)NC(C)CCc2ccccc2)c(=O)c2nn(-c3ccccc3)c(C)c12 (stereo not drawn)	0	0	?	0	0
SMILES	DT40 TDP1 no CPT	TDP1 inh	DT40 TDP1 CPT	VP16 counter	RORg inh
O=C(NC(=O)c1c(F)cccc1F)Nc1cccc(Oc2ncc(Cl)cn2)c1	5.8µM	-	?	-	-
Cc1cccc(NC(=O)C2C3C=CC(C4CC34)C2C(=O)O)c1 (stereo not drawn)	?	0	?	0	?
O=C(Cn1c(=O)n(Cc2ccc3c(c2)OCO3)c(=O)c2oc3ccccc3c21)Nc1ccc(F)cc1	0	0	0	-	-
COc1cc(Nc2nc(SCC(=O)c3ccc(Br)cc3)nc3ccccc23)cc(OC)c1	2.9µM	0	5.2µM	-	-
CCOC(=O)c1cc(S(=O)(=O)N2CCN(c3cccc(C)c3)C(C)C2)[nH]n1 (stereo not drawn)	23µM	0	16µM	-	-
CC(C)(C)NC(=O)C(c1cccc2ccccc12)n1c(=O)c(-c2ccco2)nc2ccccc21 (stereo not drawn)	?	-	23µM	-	-
COc1cc(/C=N/Nc2ncnc3sc4c(c23)CCC4)ccc1O	?	0	?	?	0[10 µM]
CC#CCN1c2ccccc2[C@]23C[C@@H](C(=O)OC)N(S(=O)(=O)c4cccs4)C2=NC(C(=O)OC)=C(C(=O)OC)[C@H]13	-	0[12.3 µM]	-	-	-
O=C(/C=C/c1ccco1)NC(=S)Nc1ccccc1N1CCOCC1	?	0	0	8.91µM	2.82µM
